The values below come from PMC10726135, “HNF4α isoforms regulate the circadian balance between carbohydrate and lipid metabolism in the liver”.

Over roughly 18,000 sequences, “log2 normalized intensity” has its median near 0.36; the highest 2% begin near 7.3. Many of the other results were omitted from the sample, so the highest values are more common in it than they were.

The target of this assay is T1, HNF4alpha8 (COS-7 nuclear extract) (Homo sapiens, UniProt P41235-5 1-452).
T1 sequence: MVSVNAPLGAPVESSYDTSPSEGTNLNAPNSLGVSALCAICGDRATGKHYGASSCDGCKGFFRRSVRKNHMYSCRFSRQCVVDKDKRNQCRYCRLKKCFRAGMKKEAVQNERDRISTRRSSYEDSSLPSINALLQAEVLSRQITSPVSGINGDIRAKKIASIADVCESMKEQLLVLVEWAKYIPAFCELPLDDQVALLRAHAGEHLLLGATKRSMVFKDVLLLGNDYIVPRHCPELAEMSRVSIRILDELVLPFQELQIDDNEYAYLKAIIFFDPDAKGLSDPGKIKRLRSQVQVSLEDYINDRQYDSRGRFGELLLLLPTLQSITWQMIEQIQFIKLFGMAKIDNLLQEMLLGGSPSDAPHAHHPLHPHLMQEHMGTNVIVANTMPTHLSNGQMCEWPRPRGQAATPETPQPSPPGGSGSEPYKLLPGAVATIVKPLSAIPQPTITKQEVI
Nature of the assay: protein-binding microarray; COS-7 nuclear extract on double-stranded Agilent 4x180k PBM; binding buffer, salt, pH and temperature not given in the material; high values mean tight binding. The settings on record: chain copies: 2; label: 3' end of strand 1 on the slide; dsDNA, one strand shown. The method, boiled down:
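Using CaPO4, COS-7 cells were transiently transfected with a human HNF4α isoform expression vector, and their nuclear extracts were applied to a custom Agilent SurePrint G3 4x180k double-stranded oligonucleotide array (~60 nt; ~44,000 test sequences in quadruplicate). Bound HNF4α was imaged at 2-µm resolution with an Agilent G2565CA scanner. Agilent software supplied the background-corrected, normalized gProcessedSignal that serves as the binding signal.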
“ACATTTTTATCCTTTTTTGAAGGTTAAAGTGCCTAGGGAGATTAGAGTATCGGTCGA”: the binding signal was 3 log2 normalized intensity.
Under “TATGCTTTTATTTAACTTCTGGGGGCAAGGGCCTAGGGAGATTAGAGTATCGGTCGA” stands 2 log2 normalized intensity.
The same measure for “AATGTGTGTTCTGCTGCCATTGGATGGAATGCCTAGGGAGATTAGAGTATCGGTCGA”: 1.51 log2 normalized intensity.
With “AGGAATTCTGATCTTTGACCTCTCCAGGGTGCCTAGGGAGATTAGAGTATCGGTCGA”, the binding signal is 7.01 log2 normalized intensity.
The same measure for “ATTAACTAACCTTTGAACCAGATGGCCCTCGCCTAGGGAGATTAGAGTATCGGTCGA”: 4.3 log2 normalized intensity.
The same measure for “TAATTGCCCTTTGCCCTTTGCCCAACCCTCGCCTAGGGAGATTAGAGTATCGGTCGA”: 7.74 log2 normalized intensity.
Take “TGTTTTTTGCCCTTTGTACCCACACACACCGCCTAGGGAGATTAGAGTATCGGTCGA”: the binding signal worked out at 7.36 log2 normalized intensity.
Under “GTGGACTTTGCCTGCCCATCCCGTGGACTCGCCTAGGGAGATTAGAGTATCGGTCGA” stands 4.49 log2 normalized intensity; under “GGGGACCTTTGGCCTTTACCTGTTACTTATGCCTAGGGAGATTAGAGTATCGGTCGA”, 4.06 log2 normalized intensity; under “AGAAAACACAGAGATCTGATCAAAGGTCATGCCTAGGGAGATTAGAGTATCGGTCGA”, 6.61 log2 normalized intensity.
The same measure for “GCAGAGCAGTTTAGAGAAAGGGTCAAAGGTGCCTAGGGAGATTAGAGTATCGGTCGA”: 6.23 log2 normalized intensity; for “CTGGACTTTGGCTGCAAAATTTGAACAAAAGCCTAGGGAGATTAGAGTATCGGTCGA”: 2.14 log2 normalized intensity; for “AGTCTTGAGTCCCAAAGTCCAAAGGCAGTCGCCTAGGGAGATTAGAGTATCGGTCGA”: 3.61 log2 normalized intensity.
Under “ATAATTCAGTTTCATTGCACTTTGCCCTCTGCCTAGGGAGATTAGAGTATCGGTCGA” stands 9.39 log2 normalized intensity; under “TTCCTGAAGATCGCAGACTTTGGACTCTGCGCCTAGGGAGATTAGAGTATCGGTCGA”, 8.57 log2 normalized intensity.
With “GACATCTGGAAATGTTTGTAGGGACTTTGAGCCTAGGGAGATTAGAGTATCGGTCGA”, the binding signal is 5.1 log2 normalized intensity.
In the case of “AAAGAGCCATGGACTGCTGACCTTTGAACCGCCTAGGGAGATTAGAGTATCGGTCGA”, the binding signal was found to be 9.59 log2 normalized intensity.
The same measure for “GTGTGTGGCCTGCACAGTTGCACAATGTCAGCCTAGGGAGATTAGAGTATCGGTCGA”: 0.815 log2 normalized intensity; for “AGATAGCATTCCAAGAGAGCAAAGTGCTTTGCCTAGGGAGATTAGAGTATCGGTCGA”: 1.21 log2 normalized intensity; for “TGCCCAGCTTGAATCACTCACTGACCTCTTGCCTAGGGAGATTAGAGTATCGGTCGA”: 4.46 log2 normalized intensity.
Under “AATTTGAACCAAGATCTGTGAAAGAAAAGTGCCTAGGGAGATTAGAGTATCGGTCGA” stands -0.147 log2 normalized intensity.
The same measure for “CCGTCTCTCACCAAATCCCTGCCCACATCCGCCTAGGGAGATTAGAGTATCGGTCGA”: 2.23 log2 normalized intensity.
In the case of “CCAGCTAGAAGCAGTGGGACAAAGGTCACAGCCTAGGGAGATTAGAGTATCGGTCGA”, the binding signal is 6.82 log2 normalized intensity.
Under “TTACTTTTGCAAGGTTTGTTCTTATCATGCGCCTAGGGAGATTAGAGTATCGGTCGA” stands 0.712 log2 normalized intensity; under “GGACTTGGGACTTTCGAGTTAATGCTGGAGGCCTAGGGAGATTAGAGTATCGGTCGA”, 3.2 log2 normalized intensity.
Under “ACTTCGCTGGAGGTGTTAAAGTGCCATTGAGCCTAGGGAGATTAGAGTATCGGTCGA” stands 1.75 log2 normalized intensity; under “ACTTTGCCTTTTGGCTAAAGTCCAAATTCCGCCTAGGGAGATTAGAGTATCGGTCGA”, 6.01 log2 normalized intensity; under “GGGTTAGGCCTTTAGAGGATTTACTTATACGCCTAGGGAGATTAGAGTATCGGTCGA”, 0.821 log2 normalized intensity.
Under “GCCACCCTCTGGCCACCAGTTATTCATGTCGCCTAGGGAGATTAGAGTATCGGTCGA” stands 0.887 log2 normalized intensity.
In the case of “AACCAAGATAGTGACGGAGGTGACCTTTGGGCCTAGGGAGATTAGAGTATCGGTCGA”, the binding signal turned out to be 7.34 log2 normalized intensity.
The same measure for “GTTACCTTGGGGTCAAAGTACATCCCCTAAGCCTAGGGAGATTAGAGTATCGGTCGA”: 7.38 log2 normalized intensity.
Under “CAAAACTTTAGGACTTTGAACCTTGGGTCTGCCTAGGGAGATTAGAGTATCGGTCGA” stands 7.83 log2 normalized intensity; under “GTGACCTTTGACCTCAGAGAGCCGGAAACTGCCTAGGGAGATTAGAGTATCGGTCGA”, 8.02 log2 normalized intensity; under “GTATTAACATGTAAATATGACCTTTGCTTTGCCTAGGGAGATTAGAGTATCGGTCGA”, 7.1 log2 normalized intensity.
The same measure for “GGGACTAGCCTTATCTCAGATGAGACTTTGGCCTAGGGAGATTAGAGTATCGGTCGA”: 2.03 log2 normalized intensity.
Consider “TCACTGTAACCTTTGCCCCCCAAGTTGAAGGCCTAGGGAGATTAGAGTATCGGTCGA”, for which the binding signal turned out to be 7.68 log2 normalized intensity.
Under “AACTGTACTTTGGACTGGGGACCTGGTCTGGCCTAGGGAGATTAGAGTATCGGTCGA” stands 4.79 log2 normalized intensity; under “TTTTAATTAGAACTGTAATTGAGTAACCAGGCCTAGGGAGATTAGAGTATCGGTCGA”, 0.406 log2 normalized intensity; under “TTGAAAGTTTGGTGGACTTTGGCCGTGAAGGCCTAGGGAGATTAGAGTATCGGTCGA”, 7.64 log2 normalized intensity.
Under “CTAAGCAGCGAAGCTGTGTCAGGCATTGTAGCCTAGGGAGATTAGAGTATCGGTCGA” stands -0.633 log2 normalized intensity; under “CTATGGAACATGGACTTTGAACCTCTCTTCGCCTAGGGAGATTAGAGTATCGGTCGA”, 9.09 log2 normalized intensity; under “GGAATGACCTTTGATATTTGTGCCTAGTGGGCCTAGGGAGATTAGAGTATCGGTCGA”, 5.39 log2 normalized intensity.
